PubChem BioAssay AID1851 (National Center for Advancing Translational Sciences (NCATS), 2009)
The campaign covered roughly 16,000 compounds. About 5,800 (36%) were called active. Inconclusive results (about 23%) are left out. Some of the results follow. A number with no mark means an inactive call. The call rests on the fitted dose curve; in most records, active means well fitted curve in the direction sought with a large enough effect; inconclusive means small, poorly fitted or top-dose-only effect, or effect the other way; inactive means no such curve, though single readings can be large or run the other way.

The compounds below were run against Cytochrome P450 2C19 (Homo sapiens) (UniProt P33261) (assay: Cytochrome panel assay with activity outcomes). Conditions: recombinant CYP, pro-luciferin dealkylation, luminescence, p450-cyp2c19; series mostly up to 57.1 µM; activity, negative = inhibition: at the top concentration.
Sequence of Cytochrome P450 2C19 (Homo sapiens) (P33261 whole entry, looked up): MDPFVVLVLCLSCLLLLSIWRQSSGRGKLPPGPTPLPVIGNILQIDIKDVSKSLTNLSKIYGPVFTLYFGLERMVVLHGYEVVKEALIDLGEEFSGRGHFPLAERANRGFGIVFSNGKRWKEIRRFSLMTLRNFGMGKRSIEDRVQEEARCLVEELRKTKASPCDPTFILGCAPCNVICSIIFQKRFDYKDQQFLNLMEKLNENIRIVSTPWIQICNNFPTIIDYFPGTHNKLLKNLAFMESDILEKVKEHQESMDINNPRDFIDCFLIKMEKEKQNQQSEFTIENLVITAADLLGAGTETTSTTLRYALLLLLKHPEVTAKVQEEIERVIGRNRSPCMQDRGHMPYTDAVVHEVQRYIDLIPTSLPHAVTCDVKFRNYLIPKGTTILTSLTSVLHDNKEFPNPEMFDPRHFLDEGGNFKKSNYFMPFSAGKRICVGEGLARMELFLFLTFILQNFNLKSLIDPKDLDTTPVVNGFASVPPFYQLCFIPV
On the % scale 0 is the no-effect control and ±100 the full control effect.

Compound	activity, negative = inhibition	AC50
O=C(CO)N/N=C/c1ccccc1F	-2.42%	–
C[C@H](NC[C@H](O)CP(=O)(O)CC1CCCCC1)c1ccc(Cl)c(Cl)c1	-9.58%	–
CS(=O)(=O)Nc1cccc(-c2nc(NCc3cccs3)c3ccccc3n2)c1	–	10 µM (active)
CC(=O)Nc1ccc(NC(=O)CSc2ncnn2-c2ccccc2)cc1	–	25.1 µM (active)
COc1ccc(Oc2ncc3nc(C)c(=O)n(-c4ccc(OC)cc4)c3n2)cc1	-22%	–
N=C(N)SCc1nc(-c2ccc(Cl)cc2)no1	–	1 µM (active)
O=C(NNC(=O)c1cc(-c2ccc(Cl)c(Cl)c2)nc2ccccc12)Nc1ccccc1	–	4.47 µM (active)
CC1(C)C(=O)C(c2ccccc2)=C2CN3C(=O)N(CCc4ccccc4)C(=O)C3(Cc3ccc(C(F)(F)F)cc3)C=C21 (stereo not given)	-6.7%	–
CCC(=O)c1ccc(OCc2ccc(C(=O)OC)cc2)c(OC)c1	–	3.16 µM (active)
CC(C)Cn1c(SCc2nc3ccccc3c(=O)[nH]2)nc2ccccc2c1=O	–	2.51 µM (active)
COCC(=O)N1CCC2(CC1)CCN(c1ncccn1)CC2	29.1%	–
O=C(Nc1ccccc1C(=O)Nc1ccc2c(c1)OCO2)c1ccco1	–	3.16 µM (active)
COc1ccc(NC(=O)CN2c3cccc4cccc(c34)S2(=O)=O)cc1	–	10 µM (active)
O=C(ON=C1CCN(S(=O)(=O)c2ccccc2)CC1)c1ccccc1	-10.7%	–
CC(=O)Nc1ccc(NC(=O)C/C(C)=N/NC(=O)C(=O)N2CCCC2)cc1	57.5%	–
O=S(=O)(Nc1ccc2oc(-c3ccccc3)nc2c1)c1ccccc1	–	0.631 µM (active)
CCCC[C@@H]1CN2[C@H](c3ccc(Br)cc3)[C@H](C)CC[C@H]2C(=O)O1	–	3.98 µM (active)
COc1ccc2c(c1)Cc1cc(N=[N+]([O-])c3ccc4c(c3)Cc3cc(OC)ccc3-4)ccc1-2	-35.1% [at 11.4 µM]	–
COc1ccc(NC(=O)C2c3cc(OC)c(OC)cc3C(=O)N(C)C2c2cccnc2)cc1OC (stereo not given)	-13.1%	–
O=C(c1ccc2c(c1)N(Cc1ccc(F)cc1)C(=O)CS2)N1CCOCC1	–	7.08 µM (active)
O=C(O)CCc1ccc(-c2ccccc2)[nH]1	-7.89% [at 11.4 µM]	–
O=C(O)[C@H]1CN(CCCP(=O)(O)O)CCN1	-8.91%	–
COC(=O)/C(=C\C(=O)c1ccccc1)Nc1cccc(C(F)(F)F)c1	–	5.01 µM (active)
CCc1cc2c(=O)c(-c3cnn(-c4ccccc4)c3)coc2c(CN2CCOCC2)c1O	–	20 µM (active)
CC1=C(C(=O)Nc2cccnc2)C(c2cccnc2)n2nc(-c3cccs3)nc2N1 (stereo not given)	–	11.2 µM (active)

Compound	activity, negative = inhibition	AC50
CCCNS(=O)(=O)c1ccc(OCC(=O)OC)cc1	–	10 µM (active)
FC(F)(F)c1ccccc1-c1cc(NCc2cccnc2)ncn1	–	10 µM (active)
CC(NC(=O)c1ccc(N2CCCC2=O)cc1)c1ccccc1 (stereo not given)	0.679%	–
O=C(c1ccncc1)N1CCC2(CCN(Cc3nccs3)CC2)CC1	6.61%	–
O=C1c2ccccc2-c2n[nH]c3cccc1c23	27.5%	–
COc1ccc(C(NC(=O)c2ccc(-c3ccccc3)cc2)c2ccccc2)cc1 (stereo not given)	-5%	–
COc1cccc(-c2ccc3ncnc(Nc4ccccc4)c3c2)c1	–	0.501 µM (active)
CC(C)CN1CCCC2(CCN(C(=O)c3cccc(F)c3)CC2)C1	-33.2%	–
COc1cccc(-c2nccc(NCc3ccccc3OC)n2)c1	–	5.01 µM (active)
C/C(CCN1CCCc2nc(C)c(C)cc21)=N\OC[C@@H](O)[C@@H]1O[C@@H]2OC(C)(C)O[C@@H]2[C@H]1O	-36.9% [at 11.4 µM]	–
Cn1cccc1C(=O)N1CCC2(CC1)CCN(c1ncccn1)CC2	-26.1%	–
CCn1c(C)c(/C=N/Nc2nc3ccccc3s2)c2ccccc21	–	3.16 µM (active)
OC(COCc1ccccc1)Cn1cnc2ccccc21 (stereo not given)	–	14.1 µM (active)
CC(C)(C)C(=O)OCc1cn(-c2ccc(Cl)cc2)nn1	–	8.91 µM (active)
CS[C@@H](CC(=O)O)C(=O)O	17.7% [at 11.4 µM]	–
COc1ccc(Oc2c(Cl)cnn(-c3ccccc3)c2=O)cc1	–	2.24 µM (active)
Cc1ccc(C)c(NC(=O)Cn2c([N+](=O)[O-])cnc2C)c1	-43.3%	–
C=CCNS(=O)(=O)c1cccc2cc(C(=O)O)c(O)cc12	16.1%	–
Cc1cc2nnc(SCC(=O)OC(C)C)n2c2ccccc12	–	7.94 µM (active)
NC(=O)c1ccc(C2SCC(=O)N2Cc2ccccc2)cc1 (stereo not given)	–	10 µM (active)
CN(C)Cc1ccc(O)c(CN(C)C)n1	-0.0983% [at 11.4 µM]	–
O=C(COc1ccccc1Cl)Nc1cc(Cl)ccc1Oc1ccccc1	–	1 µM (active)
COc1ccc(CNc2ncncc2-c2ccc(C(=O)N(C)C)cc2)c(OC)c1	–	15.8 µM (active)
COc1cccc2c1[C@@H]1CN(CCCCn3c(=O)[nH]c4c(sc5ncc(-c6ccccc6)nc54)c3=O)C[C@H]1CO2	-32.6%	–
C=CC(C)(C)c1[nH]c2ccccc2c1C1=C(O)C(=O)C(c2c[nH]c3c(CC=C(C)C)cccc23)=C(O)C1=O	–	1.26 µM (active)

Compound	activity, negative = inhibition	AC50
Cc1cccc(CNc2cc(-c3cccc(C#N)c3)ncn2)c1	–	6.31 µM (active)
CCn1c(=O)[nH]c2ccccc2c1=O	-2.61%	–
O=C(O)[C@@H]1[C@@H](C(=O)NCc2ccncc2)[C@@H]2C=C[C@@H]1O2	9.32% [at 11.4 µM]	–
O=C(COc1ccc(Cl)cc1)N1CCN(Cc2ccc3c(c2)OCO3)CC1	–	5.01 µM (active)
C[C@@H](N)C(=O)O	-2.97%	–
CCS(=O)(=O)c1ccc2c(c1)N(S(C)(=O)=O)CC(C(=O)NCCOC)O2 (stereo not given)	-18.7%	–
Clc1ccc(Cn2c(-c3cccnc3Cl)nc3ccccc32)c(Cl)c1	–	0.891 µM (active)
Cc1noc(C)c1-c1nc(Nc2ccccc2)c2ccccc2n1	0.272%	–
CC1(C)CC(=O)C(C=NCCN2CCN(C(=S)Nc3ccc(F)cc3)CC2)=C(O)C1	–	10 µM (active)
CC(C)(CO)[C@H](O)C(=O)NCCCO	-17.6% [at 25.6 µM]	–
O=C(Nc1ccccc1)N1CC2(CCN(C(=O)c3ccco3)CC2)C1	10.4%	–
Cc1sc(NC(=O)c2ccco2)c(C(c2ccncc2)N2CCOCC2)c1C (stereo not given)	–	10 µM (active)
CC(C)c1ccc(NC(=O)N(CCc2nc3ccccc3[nH]2)C2CCCC2)cc1	–	7.08 µM (active)
COc1ccccc1CN1CCC2(CC1)CCN(C(=O)c1cccn1C)CC2	2.93%	–
CCN1CCN(C(=S)c2ccc(Br)cc2)CC1	–	7.94 µM (active)
Clc1cccc(C=NC=Nc2cccc(Cl)c2)c1	–	10 µM (active)
CC(O)(CS(=O)(=O)Cc1ccccc1Cl)C(=O)Nc1cccc(C(F)(F)F)c1 (stereo not given)	–	2.82 µM (active)
CCOC(=O)Nc1ccc2c(c1)OCO2	–	20 µM (active)
Cc1nc2ccccc2n1CC(=O)N/N=C\C=C\c1ccccc1	–	7.08 µM (active)
O=C(CSc1ncnc2nc[nH]c12)c1ccccc1	6.64% [at 11.4 µM]	–
CCCCNC(=O)CCC(=O)Nc1ccc2nc(N3CCOCC3)cc(C)c2c1	–	25.1 µM (active)
COCC(C)n1c(C)cc(C(=O)CSc2nnc(Nc3ccccc3F)s2)c1C (stereo not given)	–	2 µM (active)
CC(=O)c1ccc(NC(=O)C(Cc2ccccc2)NC(=O)c2ccco2)cc1 (stereo not given)	–	15.8 µM (active)
Cc1ccc(C(=O)NN2CCOCC2)cc1	6.29%	–
CCOc1cc(C2NN=C(c3ccccc3)S2)ccc1OCc1ccccc1Cl (stereo not given)	–	5.01 µM (active)

Compound	activity, negative = inhibition	AC50
COC(=O)N1CCC2(CCCN(C(=O)Nc3ccc(OC)cc3)C2)CC1	-38.2%	–
Cc1ccc(-n2c(=O)[nH]cc(C(=O)N3CCc4ccccc43)c2=O)cc1	-9.61%	–
Cc1noc(C)c1-c1nc(NC2CCNCC2)c2ccccc2n1	-9.75%	–
Cn1nc(C(=O)NC2CCCCC2)c2ccccc2c1=O	-26%	–
Cn1c(=O)c(-c2cc(F)cc(F)c2)nc2cnc(N3CCOCC3)nc21	-14.8%	–
O=C(c1cccc(F)c1)N1CCC2(CCCN(Cc3nccs3)C2)CC1	1.9%	–
c1csc(CNc2cc(-c3ccoc3)ncn2)c1	–	10 µM (active)
O=C(O)/C(=C/c1c(C(=O)O)[nH]c2cc(Cl)cc(Cl)c12)c1ccccc1	-13.2%	–
CN(C)C(=O)c1ccc(-c2cc(NCc3ccccc3)ncn2)cc1	-30.8%	–
CCOC(=O)COc1c(C=O)cc(Br)cc1OC	–	6.31 µM (active)
Cn1c(=O)c(-c2ccc(F)c(F)c2)nc2cncnc21	-43.5%	–
Cc1ccc(SCc2nnc(NC(=O)c3ccccc3)s2)cc1	-23.4%	–
CS(=O)(=O)N1CCC[C@@]2(CCN(C(=O)Nc3ccccc3)C2)C1	7.58%	–
c1cncc(-c2cncnc2-n2ccnc2)c1	–	inactive
CCCC(=O)Nc1ccc(C(=O)NNC(=S)NC(=O)c2cccs2)cc1	-22.5%	–
Cc1ccc(N2C(=O)CSC2c2cccnc2)cc1F (stereo not given)	–	20 µM (active)
N=C1[C@@H](O)[C@]2(I)c3ccccc3N3C(=N)[C@H](O)[C@@H]4c5ccccc5N1[C@@H]4[C@@H]32	–	3.16 µM (active)
CC(C)(C)N1C(=O)[C@H]2[C@@H]3[C@H](O)C=CC(=O)[C@H]3CC[C@H]2C1=O	23.7% [at 11.4 µM]	–
COc1ccccc1-c1nc(NC2CC2)c2ccccc2n1	-15.4%	–
COC(=O)[C@@H](NC(=O)Nc1ccc(C(C)=O)cc1)C(C)C	–	17.8 µM (active)
CO[C@@H]1COC(=O)CC=C[C@@H](C)[C@@H]2C=C[C@H](O)[C@@H](COC(=O)[C@H](C)NC(=O)CC=C[C@H]1C)O2	-12.2% [at 11.4 µM]	–
CNC(=O)[C@H](C)[C@H]1C[C@]1(C)[C@H](NC(=O)OCc1ccccc1)c1ccccc1	–	1 µM (active)
NC(=O)c1cccc(N)c1	-27.6%	–
O=c1c(-c2ccccc2)c(O)c2cccc3c2n1CCC3	-6.66%	–
O=CN1CCN(C[C@H](O)CN2CCCCC2)CC1	10.2% [at 11.4 µM]	–
